# The list is not random: actives were taken first. Their share in the collection is about 10%.
# Sfp inh – Sfp phosphopantetheinyl transferase inhibition. AID 1490. 3.5% of 310,000 active. Biochemical Sfp PPTase activity, qHTS. Potency, µM, for the others: largest response in the series, negative = inhibition, usual class: inhibitors;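 note: the enzyme is Sfp with the accession as filed and its product quenches rhodamine fluorescence; potency is the fitted concentration of half-maximal effect; 0% = enzyme reaction without inhibitor and -100% = no enzyme wells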
#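 Reaction rates are the 30-min fluorescence difference (ex 525, em 598 nm) in wells containing 15 nM Sfp, 5 uM rhodamine-CoA and 12.5 uM BHQ-2-YbbR at pH 7.6 with 10 mM MgCl2.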
# VDR inhibitor – vitamin D3 receptor (human) inhibition; Potency, µM, for inactives: max response, negative = inhibition, usual class: inhibitors; 0.93% of 400,000 active; VDR-SRC2-3 peptide fluorescence polarization, 2 h; P11473; note: potency is the fitted concentration of half-maximal effect
#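 Fluorescence polarization assay measuring small-molecule disruption of VDR binding to the coregulator peptide SRC2-3. Compounds were pin-transferred (23 nl) into the reagent mix and incubated 2 h at room temperature before reading.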
# CCT modulator – changes cytosolic chaperonin activity. purified chaperonin ATPase assay, HTRF ADP detection, 30 min. activity change, % (test concentration not listed), hits read low. 0.3% of 360,000 active. AID 651819; in the data active = activity change below about -30%
#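 TRiC at 40 or 20 nM final (batch-dependent) in 30 mM Tris pH 7.4, 100 mM KCl, 5 mM MgCl2, 1 mM DTT, with compound at single 76 uM and 10 uM ATP, 30 min at 37 deg C. ADP detected by HTRF Transcreener, 665/615 ratio.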
# G9a block – G9a (human) methyltransferase inhibition | Q96KQ7 | G9a H3K9 monomethylation, AlphaScreen, 2 h | Potency, µM (doses to about 102 µM), for the others: top-dose activity, negative = inhibition, usual class: inhibitors | 8.8% of 350,000 active; note: potency is the fitted concentration of half-maximal effect; nearly all actives have a fitted effect of over 75% in size
# Target sequence (Q96KQ7 913-1193 limits assumed): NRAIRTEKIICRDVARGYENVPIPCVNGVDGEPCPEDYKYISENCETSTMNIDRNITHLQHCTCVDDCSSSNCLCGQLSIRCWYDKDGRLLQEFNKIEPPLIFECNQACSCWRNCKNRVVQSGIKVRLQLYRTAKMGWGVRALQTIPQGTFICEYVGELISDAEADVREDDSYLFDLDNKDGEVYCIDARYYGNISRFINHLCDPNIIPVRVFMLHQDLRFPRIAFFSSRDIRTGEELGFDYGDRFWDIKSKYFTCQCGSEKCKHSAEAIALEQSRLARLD
#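 G9a (20 nM) was preincubated 15 min with compound, then reacted 2 h at room temperature with 500 nM biotin-H3K9 peptide and 20 µM SAM. Monomethyl-H3K9 detected by AlphaScreen using anti-H3K9me1 antibody.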
# Mm-Cpn inhibitor – M. maripaludis TRiC chaperonin inhibition; purified Mm-Cpn ATPase, ADP Transcreener TR-FRET; Potency, µM (highest dose often 76.9 µM), for the others: at the top dose activity, negative = inhibition, usual class: inhibitors; 0.031% of 330,000 active; note: potency is the fitted concentration of half-maximal effect; nearly all actives have a fitted effect of over 80% in size
#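 Inhibition of chaperonin ATP hydrolysis is measured as reduced ADP production, detected by competitive TR-FRET in which signal falls with ADP. Final enzyme 25 nM and ATP 10 uM, reacted 30 min at 37°C.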
# PLK1 PBD block – PLK1 (human) polo-box domain binding inhibition | 2.8% of 360,000 active | Potency, µM, for inactives: max response, negative = inhibition, actives largely listed as inhibitors | Plk1 PBD binding of FITC phosphopeptide, fluorescence polarization | AID 720504 | P53350; note: potency is the fitted concentration of half-maximal effect; series mostly up to about 57 µM; nearly all actives have a fitted effect of over 65% in size
# * hit, by the source's call; ? = inconclusive; / = no result shown; [ ] = another dose, or the depositor's remark. Unless noted, calls come from the whole dose curve; as a rule, active = well fitted curve in the direction sought with a large enough effect; inconclusive = small, poorly fitted or top-dose-only effect, or another doubt; inactive = no such curve, though single readings can be large; an effect the other way counts as inactive or inconclusive. Unless noted, % is set by controls: 0 for no effect and ±100 for the full control effect.
SMILES,Sfp inh,VDR inhibitor,CCT modulator,G9a block,Mm-Cpn inhibitor,PLK1 PBD block
Cc1cc(C)n(Cc2n[nH]c(=S)n2Cc2ccccc2)n1,-5.8%,-9.9%,0.9,15.8µM*,-0.1%,-3.3%
COc1ccc(OC)c(NC(=O)c2ccc(CN(c3cc(Cl)ccc3C)S(=O)(=O)c3ccccc3)cc2)c1,79.4µM*,-11.0%,-2.2,-38.8%,-2.2%,1.1%
O=S(=O)(Nn1cnnc1)c1ccccc1,2.0%,-1.2%,0.8,-9.1%[59 µM],0.7%,-7.5%
CC(=O)N1CCc2cc(Br)cc(S(=O)(=O)CCC(=O)N3CCN(c4ccccc4)CC3)c21,/,12.5%,/,6.6%[59 µM],/,/
C=CCOc1ccc(CN(C)CC(=O)Nc2ccc3c(c2)CCC3)cc1,-6.6%,-6.3%,2.1,14.1µM*,0.6%,1.3%
O=C(O)CN1C(=O)/C(=C\c2cccc(OCc3ccccc3)c2)SC1=S,5.9%,56.2µM*,-0.4,-3.9%[0.501 µM],-1.2%,23.8µM*
CN1C(=O)C(N=Nc2ccc([N+](=O)[O-])cc2)SC1=S (configuration not stated),/,-0.7%,0.2,/,/,13.4µM*
CCOc1ccc2c(c1)C(C)=CC(C)(C)N2S(=O)(=O)c1ccc(F)cc1,0.7%,19.8%,0.1,-11.1%,-2.9%,7.3%
Cc1cnc(CNc2ncnc3ccc(-c4cccc(C#N)c4)cc23)cn1,3.7%,-8.1%,/,/,/,/
O=C(NC1CCCc2ccccc21)c1cc(S(=O)(=O)N2CCOCC2)ccc1F (configuration not stated),-5.8%,-10.7%,-0.7,22.2%,0.2%,-6.2%
CCOc1ccc(C(=O)Nc2cccc(-c3ccc(N4CCOCC4)nn3)c2)cc1OCC,/,15.9%,3.1,44.7µM*,-0.6%,-4.7%
COc1ccc(C(=O)OC/C(O)=C(\C#N)c2nc3ccccc3[nH]2)cc1S(=O)(=O)N1CCOCC1,13.5%,10.8%,1.6,79.4µM*,-4.2%,0.7%
COc1ccc(O[C@H]2C=C[C@@H](c3ccccc3)O[C@H]2COC(=O)CC/C(C)=N\O[C@@H](C)c2cn([C@H](CO)Cc3ccccc3)nn2)cc1,22.7%,/,/,/,/,/
O=C(Nc1ccc(-n2nncc2-c2ccco2)cc1)c1cccc(F)c1,?,-10.1%,-3.3,44.7µM*,-3.9%,-12.4%
CC(C)c1cc(C(=O)NCc2ccccc2)no1,/,-21.2%,/,-2.8%[59 µM],/,/
Cc1ccc(CNC(=O)C2CCN(C(=O)c3ccc(-n4ccc5ccccc54)s3)CC2)cc1,/,-0.2%,/,6.8%[59 µM],/,/
COc1cccc(C2=NS(=O)(=O)N(C)C(C(=O)Nc3cccc(O)c3)=C2)c1,/,13.0%,/,14.1µM*,/,/
O=C(Cc1ccccc1F)Nc1cc(Cl)ccc1N1CCCC1,13.9%,-3.1%,-1.7,44.7µM*,?,-0.6%
Cc1ccc(-n2c(=O)c3c4c(sc3n(Cc3ccccc3C)c2=O)CCC4)cc1C,/,6.5%,/,8.4%[59 µM],/,/
CC(C)C(NC(=O)c1ccccc1)C(=O)OCC(=O)N1CCCCC1 (configuration not stated),/,-0.2%,-39.9*,4.8%[12.7 µM],-0.7%,-11.6%
Cc1coc2c1C(=O)C(=O)c1c-2ccc2c(C)cccc12,-4.4%,?,-1.0,?,1.0%,?
COc1cc(/C=C/C(=O)O)cc(S(=O)(=O)Nc2ccc3nc(C)sc3c2)c1OC,39.8µM*,-0.1%,1.3,27.9%[12.7 µM],-0.1%,-17.9%
Cc1cc(NC(=O)Cn2nc(-c3ccccc3F)ccc2=O)ccc1-n1cnnn1,-3.1%,0.3%,-3.9,56.2µM*,-1.7%,-5.0%
O=C(NCc1ccco1)Nc1cccs1,17.8µM*,-1.6%,-1.9,?,?,-11.3%
COc1cccc(CN2CCN(C(=O)c3ccc(-c4ccccc4)cc3)CC2)c1OC,-1.9%,1.8%,2.2,/,-0.2%,29.9µM*
C[N+]1(CC(=O)OC2CCCCCCCCCCC2)CCCC1,0.0%,-18.7%,-1.2,?,0.7%,-4.2%
CN1CC=C2C(C#N)=C(N)C(C#N)(C#N)[C@H](c3cccc(Cl)c3)C2C1 (some centres not stated),0.6%,-24.4%,0.2,25.1µM*,-5.2%,?
CCOC(=O)N/N=C/c1ccccc1-c1cc(OC)ccc1OC,0.8%,-1.6%,/,/,/,/

# Screens as filed in PubChem BioAssay.
